Experimental data taken from PubChem BioAssay (NCATS).
A number with no mark means an inactive call. Inconclusive results are not listed. Entries that show only a call come without a potency. The source made the active and inactive calls. Calls come from the whole dose curve; as a rule, active = well fitted curve in the direction sought with a large enough effect; inconclusive = small, poorly fitted or top-dose-only effect, or another doubt; inactive = no such curve, though single readings can be large; an effect the other way counts as inactive or inconclusive.

Assays:
[1] = molecular target: Glutathione peroxidase 1 (Homo sapiens) (UniProt P07203); test: Primary qHTS Assay for Inhibitors of Recombinant Selenoprotein Glutathione Peroxidase 1 (GPX1) (AID 1845191); note: nearly all actives have a fitted effect of over 65% in size
Summary of the method: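 GR-coupled assay: compounds preincubated 30 min at room temperature with GPX1, then reaction started with CHP; final 10 nM GPX1, 1 mM GSH, 0.5 mM CHP, 0.5 mM NADPH, 100 nM GR, 0.01% BSA, pH 7.5 Tris buffer. NADPH fluorescence (340/450 nm) read at 0 and 15 min.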

[2] = molecular target: Phospholipid hydroperoxide glutathione peroxidase GPX4 (Homo sapiens) (UniProt P36969); test: Primary qHTS Assay for Inhibitors of Recombinant Selenoprotein Glutathione Peroxidase 4 (GPX4) (AID 1845192); note: nearly all actives have a fitted effect of over 65% in size; for activity change, negative = inhibition: series mostly up to about 50 µM
Summary of the method: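 GR-coupled assay: recombinant GPX4 preincubated 30 min with compound at room temperature; final 200 nM GPX4, 1 mM GSH, 0.5 mM cumene hydroperoxide, 0.5 mM NADPH, 100 nM GR, 0.01% BSA, pH 7.5 Tris. NADPH fluorescence (340/450 nm) read at 0 and 15 min.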

[3] = molecular target: Luciferin 4-monooxygenase (Photinus pyralis) (UniProt P08659); test: Primary firefly luciferase (FLuc) qHTS assay for identification of artifact compounds. (AID 1845220); note: nearly all actives have a fitted effect of over 60% in size; for activity change, negative = inhibition: series mostly up to about 54 µM
Summary of the method: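 D-luciferin and ATP (10 uM each, final) in Tris acetate buffer pH 7.6 were incubated with compounds for 15 min at room temperature. The reaction was started with 10 nM Photinus pyralis luciferase and luminescence read after 5 min. Percent inhibition was fitted to a 4-parameter Hill equation.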

[4] = Primary fluorescence-based thiol-reactive (MSTI) qHTS assay for identification of artifact compounds. (AID 1845221); note: nearly all actives have a fitted effect of over 65% in size; note: potency is the fitted concentration of half-maximal effect;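 for activity change, negative = thiol reactive: series mostly up to about 54 µM; thiol-reactive compounds lower the probe fluorescence signal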
Summary of the method: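 Thiol-reactive compounds detected by quenching of 4 uM MSTI fluorescence (525/598 nm) after 1 h room-temperature dark incubation in PBS pH 7.4, 2% DMSO. qHTS titration; percent inhibition Hill-fitted against Acetyl-MSTI/MSTI controls.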

[5] = system: Nanoluciferase (engineered Oplophorus gracilirostris luciferase); test: Primary Nanoluciferase (NLuc) qHTS assay for identification of artifact compounds. (AID 1845222); note: series mostly up to about 54 µM
Summary of the method: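 Diluted conditioned medium from NLuc-expressing S16 cells treated with compounds for 15 min at room temperature, then Nano-Glo substrate added; luminescence read after 5 min. Percent inhibition versus no-enzyme and DMSO controls fitted to 4-parameter Hill equation.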

[6] = Primary redox qHTS assay for identification of artifact compounds. (AID 1845223)
Summary of the method: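 Amplex Red (25 uM) and HRP (250 mU/mL) in HBSS, with compounds for 15 min, then 250 uM DTT for 30 min, room temperature, dark. Fluorescence 525/598 nm read; normalized to DMSO and 10 uM DA3003; Hill fit.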

Glutathione peroxidase 1 (Homo sapiens), sequence (P07203 whole entry, looked up): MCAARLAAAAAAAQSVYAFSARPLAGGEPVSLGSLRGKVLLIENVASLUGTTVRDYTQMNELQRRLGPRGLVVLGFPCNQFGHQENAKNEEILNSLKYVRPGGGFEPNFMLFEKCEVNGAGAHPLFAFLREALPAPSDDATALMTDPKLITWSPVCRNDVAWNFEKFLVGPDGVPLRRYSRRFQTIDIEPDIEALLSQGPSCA
Phospholipid hydroperoxide glutathione peroxidase GPX4 (Homo sapiens), sequence (P36969 whole entry, looked up): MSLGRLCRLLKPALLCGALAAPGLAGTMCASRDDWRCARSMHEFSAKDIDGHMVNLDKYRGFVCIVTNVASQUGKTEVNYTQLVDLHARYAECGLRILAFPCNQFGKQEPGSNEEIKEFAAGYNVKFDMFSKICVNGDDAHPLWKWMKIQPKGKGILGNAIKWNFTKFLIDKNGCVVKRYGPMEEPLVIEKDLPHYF

Q: For `CCN1CCN(C(=O)N[C@@H](C(=O)N[C@@H]2C(=O)N3[C@@H]2SC(C)(C)[C@@H]3C(=O)O)c2ccccc2)C(=O)C1=O`, which Potency [1] is on record?
A: inactive

Q: And the Potency [2]?
A: inactive

Q: What about the Potency [3] of the same compound?
A: inactive

Q: And the Potency [4]?
A: inactive

Q: And the Potency [5]?
A: inactive

Q: With `CC(=O)c1[nH]cc(CCC(=O)O)c1CC(=O)O` as the compound, how does the Potency [1] read?
A: inactive

Q: And the Potency [2]?
A: inactive

Q: What about the Potency [3] of the same compound?
A: inactive

Q: What about the Potency [4] of the same compound?
A: inactive

Q: What about the Potency [5] of the same compound?
A: inactive

Q: And the Potency [6]?
A: inactive

Q: Which Potency [1] does the source give for `CC(CC12CCCN1C(=O)C1CCCN1C2=O)OC(N)=O` (centres undefined) here?
A: inactive

Q: What about the Potency [2] of the same compound?
A: inactive

Q: What about the Potency [3] of the same compound?
A: inactive

Q: What about the Potency [4] of the same compound?
A: inactive

Q: And the Potency [5]?
A: inactive

Q: Which Potency [1] does the source give for `C/C=C/C(=O)OC1/C=C/C(O)C(OC(C)=O)CCC(=O)OC1C` (centres undefined) here?
A: inactive

Q: What about the Potency [2] of the same compound?
A: inactive

Q: What about the Potency [3] of the same compound?
A: inactive

Q: And the Potency [4]?
A: inactive

Q: And the Potency [5]?
A: inactive

Q: What about the Potency [6] of the same compound?
A: inactive

Q: Which Potency [1] does the source give for `COc1cc(O)cc(C)c1C(=O)OC1C(CO)OC(n2ccc(=O)[nH]c2=O)C1OC(C)=O` (centres undefined) here?
A: inactive

Q: What about the Potency [2] of the same compound?
A: inactive

Q: What about the Potency [3] of the same compound?
A: inactive

Q: And the Potency [4]?
A: 9.22 µM (active)

Q: And the Potency [5]?
A: inactive

Q: And the Potency [6]?
A: inactive

Q: For `CC(=O)NC1CC(=O)C23C(=O)NC(Cc4c[nH]c5ccccc45)C2C(C)=C(C)C(O)C3/C=C/CC(C)/C=C(/C)C(O)C1O` (centres undefined), which Potency [1] is on record?
A: inactive

Q: And the Potency [2]?
A: inactive

Q: What about the Potency [3] of the same compound?
A: inactive

Q: What about the Potency [4] of the same compound?
A: inactive

Q: And the Potency [5]?
A: inactive

Q: And the Potency [6]?
A: inactive

Q: With `C=C1C(O)C(O)C2(CC3C(C)=CCC4C(C)(C(=O)O)CCCC34C)OC2C1O` (centres undefined) as the compound, how does the Potency [1] read?
A: inactive

Q: And the Potency [2]?
A: inactive

Q: What about the Potency [3] of the same compound?
A: inactive

Q: What about the Potency [4] of the same compound?
A: 5.21 µM (active)

Q: And the Potency [5]?
A: inactive

Q: What does the source list for `O=C(O)[C@H]1Cc2ccccc2CN1`?
A: outcome [1]: inactive [at 4.49 µM]; activity change, negative = inhibition [2]: 3.24% [at 4.52 µM]; outcome [3]: inactive [at 6.45 µM]; activity change, negative = thiol reactive [4]: -3.73% [at 6.41 µM]; activity, negative = inhibition [5]: 0% [at 6.45 µM]; redox activity (% of DA3003) [6]: -3.86% [at 6.41 µM]

Q: What does the source list for `C=C1CCC2C(C)(C(=O)OC)CCCC2(C)C1CCC1=CCOC1=O` (centres undefined)?
A: Potency [1]: inactive; Potency [2]: inactive; Potency [3]: inactive; Potency [4]: inactive; Potency [5]: inactive; Potency [6]: inactive

Q: With `OC[C@H]1O[C@@H](O[C@H]2[C@H](O)[C@@H](CO)O[C@@H](OCc3ccccc3)[C@@H]2O[C@@H]2OC[C@](O)(CO)[C@H]2O)[C@H](O)[C@@H](O)[C@@H]1O` as the compound, how does the Potency [1] read?
A: inactive

Q: What about the Potency [2] of the same compound?
A: inactive

Q: And the Potency [3]?
A: inactive

Q: And the Potency [4]?
A: inactive

Q: What about the Potency [5] of the same compound?
A: inactive

Q: And the Potency [6]?
A: inactive

Q: Which Potency [1] does the source give for `COc1cc(/C=C/C(=O)O[C@@H]2C[C@@](O)(C(=O)O)C[C@@H](O)[C@@H]2O)ccc1O` here?
A: inactive

Q: And the Potency [2]?
A: inactive

Q: What about the Potency [3] of the same compound?
A: inactive

Q: What about the Potency [4] of the same compound?
A: 6.56 µM (active)

Q: What about the Potency [5] of the same compound?
A: inactive

Q: What about the Potency [6] of the same compound?
A: inactive

Q: What does the source list for `CC1=CCC[C@@H]2[C@@](C)(CCc3ccoc3)[C@H](C(=O)O)CC[C@@]12C`?
A: Potency [1]: inactive; Potency [2]: inactive; Potency [3]: inactive; Potency [4]: inactive; Potency [5]: inactive; Potency [6]: inactive

Q: What does the source list for `CC(=O)NCC1CN(c2ccc(-c3ccc(CNCc4cn[nH]n4)cc3)c(F)c2)C(=O)O1` (centres undefined)?
A: Potency [1]: inactive; Potency [2]: inactive; Potency [3]: inactive; Potency [4]: inactive; Potency [5]: inactive; Potency [6]: inactive

Q: Which results are given for `O=C(O[C@@H]1O[C@H](CO)[C@@H](O)[C@H](O)[C@H]1O)c1ccccc1`?
A: Potency [1]: inactive; Potency [2]: inactive; Potency [3]: inactive; Potency [4]: 23.8 µM (active); Potency [5]: inactive; Potency [6]: inactive

Q: Which Potency [1] does the source give for `C=CCC/C=C/C#CCCCCCCCC[C@H]1C(=O)O[C@H](C)[C@@H]1O` here?
A: inactive

Q: And the Potency [2]?
A: inactive

Q: And the Potency [3]?
A: inactive

Q: What about the Potency [4] of the same compound?
A: inactive

Q: What about the Potency [5] of the same compound?
A: inactive

Q: And the Potency [6]?
A: inactive

Q: With `OC[C@H]1O[C@@H](OCCc2ccccc2)[C@H](O)[C@@H](O)[C@@H]1O` as the compound, how does the Potency [1] read?
A: inactive

Q: What about the Potency [2] of the same compound?
A: inactive

Q: What about the Potency [3] of the same compound?
A: inactive

Q: And the Potency [4]?
A: 11.9 µM (active)

Q: What about the Potency [5] of the same compound?
A: inactive

Q: And the Potency [6]?
A: inactive

Q: For `CC(=O)OC(C)C(C)(O)C(=O)O[C@@H]1CC[C@]2(C)CC(=O)C(=C(C)C)C[C@H]2[C@]1(C)OC(C)=O` (some centres undefined), which Potency [1] is on record?
A: inactive

Q: And the Potency [2]?
A: inactive

Q: And the Potency [3]?
A: inactive

Q: And the Potency [4]?
A: inactive

Q: What about the Potency [5] of the same compound?
A: inactive

Q: What about the Potency [6] of the same compound?
A: inactive

Q: With `CC(C)(O)C1CC=C(C(=O)OC[C@H]2O[C@@H](OC(=O)C3=CCC(C(C)(C)O)CC3)[C@H](O)[C@@H](O)[C@@H]2O)CC1` (some centres undefined) as the compound, how does the Potency [1] read?
A: inactive

Q: What about the Potency [2] of the same compound?
A: inactive

Q: What about the Potency [3] of the same compound?
A: inactive

Q: What about the Potency [4] of the same compound?
A: 4.12 µM (active)

Q: What about the Potency [5] of the same compound?
A: inactive

Q: What about the Potency [6] of the same compound?
A: inactive

Q: With `N#CC1C(=O)N=C(c2cc(Cl)ccc2O)C=C1c1cc(OCc2ccccc2)cc(OCc2ccccc2)c1` (centres undefined) as the compound, how does the Potency [1] read?
A: inactive

Q: And the Potency [2]?
A: inactive

Q: And the Potency [3]?
A: inactive

Q: And the Potency [4]?
A: inactive

Q: And the Potency [5]?
A: inactive

Q: And the Potency [6]?
A: inactive

Q: With `CCC(C)C(C(=O)O)N1Cc2c(OCC=C(C)C)c(C)c(OC)c(C(=O)O)c2C1=O` (centres undefined) as the compound, how does the Potency [1] read?
A: inactive

Q: What about the Potency [2] of the same compound?
A: inactive

Q: What about the Potency [3] of the same compound?
A: inactive

Q: And the Potency [4]?
A: inactive

Q: What about the Potency [5] of the same compound?
A: inactive

Q: And the Potency [6]?
A: inactive

Q: For `COc1ccc(-n2[nH]c3c(cnc4ccccc43)c2=O)cc1`, which Potency [1] is on record?
A: inactive

Q: And the Potency [2]?
A: inactive

Q: What about the Potency [3] of the same compound?
A: inactive

Q: What about the Potency [4] of the same compound?
A: 4.74 µM (active)

Q: What about the Potency [5] of the same compound?
A: inactive

Q: And the Potency [6]?
A: inactive

Q: With `CC1(C)CC[C@]2(C(=O)O)CC[C@]3(C)C(=CCC4[C@@]5(C)C[C@@H](O)[C@H](O)[C@@](C)(CO)C5[C@H](O)C[C@]43C)[C@@H]2C1` (some centres undefined) as the compound, how does the Potency [1] read?
A: inactive

Q: What about the Potency [2] of the same compound?
A: inactive

Q: What about the Potency [3] of the same compound?
A: inactive

Q: What about the Potency [4] of the same compound?
A: inactive

Q: And the Potency [5]?
A: inactive

Q: And the Potency [6]?
A: inactive
